In the library only some 2.6% were active in any assay of this set; here they are far more common.
EBV LMP1 NFkB – EBV LMP1-driven NF-kappaB luciferase reporter inhibitors, primary screen, cell-based, luminescence, single point; inhibition, % at 12.5 µM; 350,000 compounds, 0.69% hits; LMP1-induced NF-kappaB luciferase reporter cells; in the data active means inhibition above about 41%; inconclusive means no clear call, values can overlap the other calls
TWEAK Fn14 block – inhibitors of TWEAK-Fn14 signaling, primary screen, luciferase reporter cells, uHTS | TWEAK-stimulated Fn14 reporter cells, luciferase luminescence, 8 h | inhibition, % at 10 µM | 360,000 compounds, 2% hits | AID 1159606, 2016; in the data active means inhibition above about 50%
TROY NFkB inh – inhibitors of TROY-driven NF-kB signaling, primary screen, Q293 LMP1-TROYcd cells, NF-kB luciferase, uHTS | Q293 LMP1-TROYcd NF-kB luciferase reporter, 4 h | inhibition, % at 10 µM | AID 1347056, 2019 | 360,000 compounds, 0.98% hits;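 active means compounds whose plate-normalised and pattern-corrected inhibition of the luciferase reporter signal at the single screening dose is 50% or more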
LGR2 inh – inhibitors of bursicon-induced LGR2 CRE-luciferase signal, primary screen, cell-based, HEK293, CRE-luciferase reporter, bursicon stimulation | inhibition, % at 9.99 µM | 380,000 compounds, 0.35% hits | bursicon-stimulated, 4 h;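 active means drop in luminescence signal, shown as inhibition above about 50% in the replicate tests, limit read from the data, passing the limit was not always enough; inconclusive means probably only some replicates passing the limit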;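 further: agonist challenge used bursicon conditioned medium at about half maximal strength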
EWS-Fli block – EWS/Fli-driven NR0B1 reporter inhibitors, primary screen, A673 cells, NR0B1 luciferase, luminescence, MLPCN library; viability-normalised; inhibition, % at 12.6 µM; 350,000 compounds, 0.67% hits; AID 651661, 2012;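 active means mean inhibition of at least 50% after viability correction, with every replicate also passing that limit; inconclusive means mean reaches 50% but only one of two replicates passes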;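 further: firefly luciferase signal divided by Alamar Blue viability fluorescence both relative to DMSO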
Large screens that a line does not name were inactive.

CO[C@@H]1CN(C)C(=O)c2cc(NC(=O)C3CC3)ccc2OC[C@@H](C)N(Cc2ccncc2)C[C@@H]1C	none (no result: EBV LMP1 NFkB, TWEAK Fn14 block, TROY NFkB inh)
COCC(C)OC(=O)c1c(N)n(CC(C)C)c2nc3ccccc3nc12 (configuration not stated)	TROY NFkB inh 58.2 (no result: LGR2 inh, EWS-Fli block)
C[C@@H]1CN([C@@H](C)CO)S(=O)(=O)c2ccc(C#CC3CC3)cc2O[C@H]1CN(C)Cc1ccncc1	none (no result: EBV LMP1 NFkB, TWEAK Fn14 block, TROY NFkB inh)
O=C(C[C@@H]1CC[C@@H](NC(=O)Cc2cccnc2)[C@H](CO)O1)Nc1ccc(-c2ccccc2)cc1	none (no result: EBV LMP1 NFkB, TWEAK Fn14 block, TROY NFkB inh)
O=C(Nc1cccn(Cc2c(Cl)cccc2Cl)c1=O)c1ccc(Cl)cc1Cl	TWEAK Fn14 block 64 (no result: LGR2 inh, EWS-Fli block)
C[C@@H]1CCCCO[C@H](CN(C)Cc2ccc(C(F)(F)F)cc2)[C@@H](C)CN([C@H](C)CO)C(=O)c2cc(NS(=O)(=O)c3ccc(F)cc3)ccc2O1	none (no result: EBV LMP1 NFkB, TWEAK Fn14 block, TROY NFkB inh)
O=C(CCc1nc(-c2ccc(Cl)cc2)no1)NCc1ccccc1CN1CCOCC1	TROY NFkB inh 84.2
Cc1cccc(/C=C\c2nc3ccccc3c(=O)[nH]2)c1	none
O=C(O)c1ccc(-n2ncc(Cl)c(Cl)c2=O)cc1	none (no result: LGR2 inh, EWS-Fli block)
CC(C(=O)NCc1ccc(Cl)cc1)n1cccc1C(=O)c1ccccc1 (configuration not stated)	EBV LMP1 NFkB 74
COc1ccc(C)cc1NC(=O)c1ccccc1NS(=O)(=O)c1ccc(Cl)s1	TWEAK Fn14 block 69, TROY NFkB inh 58
C[C@@H]1CC[C@]2(C(=O)O)CC[C@]3(C)C(=CCC4[C@@]5(C)CC[C@H](O)[C@@](C)(C(=O)O)C5CC[C@]43C)C2[C@]1(C)O (some centres not stated)	none
COC(=O)c1ccc2nc(-c3cccc(N)c3)cn2c1	EBV LMP1 NFkB 60.8, TWEAK Fn14 block 95.0, TROY NFkB inh 53.5, LGR2 inh 85.4
CC(C)NC(=O)N(C)C[C@H]1OCCCC[C@H](C)Oc2ccc(NC(=O)Nc3cccc4ccccc34)cc2C(=O)N([C@H](C)CO)C[C@@H]1C	none (no result: EBV LMP1 NFkB, TWEAK Fn14 block, TROY NFkB inh)
Cc1cccc(Nc2nc(NCc3ccco3)c3ccccc3n2)c1	EBV LMP1 NFkB inconclusive, TWEAK Fn14 block 86 (no result: LGR2 inh)
O=C(CCCCCCCC(=O)c1ccccc1)c1ccccc1	none (no result: LGR2 inh)
CO[C@@H]1CN(C)C(=O)c2ccc(NS(=O)(=O)c3ccc(C)cc3)cc2OC[C@@H](C)N(Cc2ccccn2)C[C@H]1C	none (no result: EBV LMP1 NFkB, TWEAK Fn14 block, TROY NFkB inh)
CCOC(=O)c1nc(Nc2ccc(Nc3ccccc3)cc2)c2ccccc2n1	TROY NFkB inh 54
Cc1onc(-c2ccccc2)c1C(=O)OCC(=O)Nc1ccc2c(c1)OCO2	none (no result: LGR2 inh, EWS-Fli block)
O=C(CCN1C(=O)/C(=C/c2ccccc2Cl)SC1=S)Nc1ccccn1	none
NC(=O)c1ccc(NC(=O)c2ccc(COc3ccccc3Br)cc2)cc1	none
O=C(Oc1c(CN2CCOCC2)cc(Cl)c2cccnc12)c1ccc(F)cc1	EBV LMP1 NFkB 58 (no result: LGR2 inh, EWS-Fli block)
Nc1ccccc1C=C1Cc2ccccc2C1=O	none
O=S1(=O)Nc2c(ccc3cccnc23)-c2ccccc21	TWEAK Fn14 block 105, TROY NFkB inh 71 (no result: LGR2 inh, EWS-Fli block)
CCN(CC)S(=O)(=O)c1ccc2[nH]cc(C(=O)NCCC3=CCCCC3)c(=O)c2c1	TWEAK Fn14 block 58.5 (no result: LGR2 inh, EWS-Fli block)
N/C(=N\OC(=O)c1cccc(F)c1)c1ccccc1	none (no result: EWS-Fli block)
C=C(C(=O)c1ccccc1)C(CC(=O)c1ccccc1)c1ccccc1 (configuration not stated)	EBV LMP1 NFkB 69, TWEAK Fn14 block 71, LGR2 inh inconclusive (no result: EWS-Fli block)
O=C(Nc1ccc(OC(F)F)c(Cl)c1)C(c1ccccc1)c1ccccc1	TROY NFkB inh 57
CC(C)Cn1c(N)c(C(=O)NCC2CCCO2)c2nc3ccccc3nc21 (configuration not stated)	TROY NFkB inh 50.7 (no result: LGR2 inh, EWS-Fli block)
CC(=O)Oc1ccc(CC(C(=O)O)N2C(=O)c3ccccc3C2=O)cc1 (configuration not stated)	none
CCc1ccc(NC(=O)CSc2nc(CSc3ccc(C)cc3)cc(=O)[nH]2)cc1	none
FC(F)Oc1ccc(NC(=S)NCc2ccccc2)cc1	none (no result: LGR2 inh)
c1ccc2c(c1)CCN(c1nc3cc4c(cc3s1)OCO4)C2	TWEAK Fn14 block 58 (no result: LGR2 inh, EWS-Fli block)
CC(=O)N(CC1CCC1)C[C@H]1N[C@H](CO)[C@@H]1c1ccc(C2=CCCC2)cc1	none (no result: EBV LMP1 NFkB, TWEAK Fn14 block, TROY NFkB inh)
Cc1ccc(NC(=O)CNc2ccc(Cl)c(Cl)c2)cc1S(=O)(=O)N(C)C	TWEAK Fn14 block 91
Cc1ccc(NC(=O)CSc2nn(-c3ccc(Cl)cc3)c(=S)s2)cc1S(=O)(=O)N(C)C	TWEAK Fn14 block 64, TROY NFkB inh 52
CCCN1CCC(=NNc2ccc(S(N)(=O)=O)cc2[N+](=O)[O-])CC1	none
COc1cc(/C=N/Nc2ccc(S(N)(=O)=O)cc2[N+](=O)[O-])cc(OC)c1O	TROY NFkB inh 59
COc1ccc(-c2ccc([C@@H]3[C@@H](CO)N4CCCCN(C(=O)NC(C)C)C[C@@H]34)cc2)cc1	none (no result: EBV LMP1 NFkB, TWEAK Fn14 block, TROY NFkB inh)
COc1ccc(CN(C)C[C@H]2OCCCC[C@@H](C)Oc3ccc(NS(=O)(=O)c4ccc(C)cc4)cc3C(=O)N([C@H](C)CO)C[C@H]2C)cc1	EWS-Fli block 59 (no result: EBV LMP1 NFkB, TWEAK Fn14 block, TROY NFkB inh)
CC1=NN(c2ccccc2)C(=O)C1N=Nc1cccc(O)c1 (configuration not stated)	none
Cc1noc(C)c1NC(=O)N(C)C[C@@H]1Oc2ccc(NC(=O)Nc3cccc4ccccc34)cc2C(=O)N([C@H](C)CO)C[C@@H]1C	none (no result: EBV LMP1 NFkB, TWEAK Fn14 block, TROY NFkB inh)
CCc1nc2ccccc2c(C(=O)OCC(=O)Nc2cccc(S(=O)(=O)N3CCOCC3)c2)c1C	TWEAK Fn14 block 97, TROY NFkB inh 68 (no result: LGR2 inh, EWS-Fli block)
CC(C)NC(=O)Nc1cccc2c1O[C@H](CN(C)C)[C@H](C)CN([C@@H](C)CO)C2=O	none (no result: EBV LMP1 NFkB, TWEAK Fn14 block, TROY NFkB inh, EWS-Fli block)
N#C[C@@H]1[C@H](c2ccccc2-c2cccc(F)c2)[C@H](CO)N1C(=O)c1cccnc1	none (no result: EBV LMP1 NFkB, TWEAK Fn14 block, TROY NFkB inh)
Nc1[nH]n(-c2ccccc2)c(=O)c1N=Nc1ccc2c(c1)OCO2	none
Cc1cc(NC(=O)C2CC(=O)N(c3ccccc3C)C2)no1 (configuration not stated)	TWEAK Fn14 block 83
O=c1c(=NNc2ccccc2Cl)c(=O)c2ccccc12	TWEAK Fn14 block 98, TROY NFkB inh 67
O=S(=O)(NCc1ccccc1)c1ccc(-c2cnc(C3CC3)o2)cc1	none
CCC(=O)N1C[C@@H](C)[C@@H](OC)CN(C)C(=O)c2ccc(NC(=O)c3ccccc3)cc2OC[C@@H]1C	none (no result: EBV LMP1 NFkB, TWEAK Fn14 block, TROY NFkB inh)
COc1ccc(S(=O)(=O)N(C)C[C@H]2Oc3ccc(NS(=O)(=O)c4cn(C)cn4)cc3CC(=O)N([C@@H](C)CO)C[C@H]2C)cc1	none (no result: EBV LMP1 NFkB, TWEAK Fn14 block, TROY NFkB inh)
C=CS(=O)(=O)N(Cc1ccccc1)[C@H](CO)CC(C)C	none (no result: LGR2 inh)
C[C@H](NC(=O)C[C@@H]1C[C@@H]2c3cc(NC(=O)C4CCC4)ccc3O[C@@H]2[C@@H](CO)O1)c1ccccc1	none (no result: EBV LMP1 NFkB, TWEAK Fn14 block, TROY NFkB inh)
CCOc1ccc(-n2nnnc2-c2nc3ccccc3s2)cc1	TWEAK Fn14 block 74.3, TROY NFkB inh 61.7 (no result: EWS-Fli block)
O=C(Oc1ccc(/C=N/n2cnnc2)cc1)c1cccc([N+](=O)[O-])c1	TROY NFkB inh 56, LGR2 inh 73
O=C(Nc1nncs1)c1cc2c(s1)CCC2	none
Cc1ccc(N=Nc2ccc(O)c3ncccc23)cc1	none (no result: LGR2 inh)

Screens as filed in PubChem BioAssay.
